# Laboratory results: PubChem BioAssay (NCATS)
# Records with an inconclusive call do not appear. Values without a mark were called inactive. The source made the active and inactive calls. The call rests on the fitted dose curve; in most records, active means well fitted inhibition curve with a large enough effect; inconclusive means small, poorly fitted or top-dose-only effect; inactive means no such curve, though single readings can be large or run the other way.
# Target: Retinaldehyde dehydrogenase 3 (Homo sapiens) (UniProt P47895)
# Assay: qHTS for Inhibitors of the Aldehyde Dehydrogenase Family (ALDH1A3) Confirmatory screens (AID 2061311); further: nearly all actives have a fitted effect of over 60% in size
# Details: ALDH inhibition qHTS; series mostly up to 46 µM; activity change, negative = inhibition: at the top concentration
# On the % scale 0 is the no-effect control and ±100 the full control effect; potency means the concentration at half of the fitted maximal effect.
Structure (SMILES),Potency,"activity change, negative = inhibition",outcome
CN(C)c1ccc(C(=O)NCC(=O)OC(C(=O)Nc2cc(C(F)(F)F)ccc2Cl)c2ccccc2)cc1 (stereo not given),11.3 µM (active),,
CN(C)[C@H]1CCN(c2cccc(Nc3nn4c(=O)c5ccccc5nc4s3)c2)C1,3.18 µM (active),,
C=C1[C@@H](OC(C)=O)CC[C@@]2(C)[C@@H](OC(C)=O)[C@H](OC(C)=O)C3=C(C)C[C@H](OC(=O)C(C)CC)[C@@H]([C@@H](OC(C)=O)[C@H]12)C3(C)C (stereo not given in full),,-13.1% [at 16.6 µM],
O=C1Nc2ccccc2/C1=C/c1cccc(C(=O)O)c1,4 µM (active),,
Cc1cc(-c2nnc3n2CCCCC3)c(C)n1-c1cccc2ccccc12,,-18.8% [at 0.022 µM],
O=c1[nH]c(CN2CCOCC2)nc2sc3c(c12)CCCC3,,,inactive; activator
Nc1ccc(Nc2cc(O)c3ncccc3c2)cc1,0.712 µM (active),,
O=C(OCC#CCSc1nnc(-c2cccc3ccccc23)o1)c1ccncc1,2.01 µM (active),,
Nc1nccc(-c2c(-c3ccc(F)cc3)ncn2C2CCCCC2)n1,,-1.52%,
c1nc(NCC2CC2)c2cc(-c3ccc4c(c3)OCO4)ccc2n1,,,inactive
O=C([C@@H]1CCCN(c2ccc3[nH]c(C4(n5cc(Cl)cn5)CC4)nc3n2)C1)N1CCCC1,,-16.1%,
Cc1ccc(CN(C)c2ccc(N3CCN(C)CC3)cc2)cc1,20.1 µM (active),,
NC(=O)C1CCN(c2nc(-c3cc4ccccc4o3)cs2)CC1,,-16.7%,
Cc1ccc(OCCn2c3c(c4ccccc42)CN(C(=O)C2CCCCC2)CC3)cc1,11.3 µM (active),,
Cc1ccc(CN(C)c2ncnc3ccc(-c4ccc(C#N)n4C)cc23)o1,22.4 µM (active),,
N#Cc1cnc(NS(=O)(=O)c2ccc(NC(=O)Cc3ccc(Cl)c(Cl)c3)cc2)s1,,-15.8%,
NC(=O)C1CCN(c2nccc(-c3ccc4c(c3)OCCCO4)n2)CC1,12.7 µM (active),,
CCCCN1C(=O)c2ccccc2NC1c1ccc(OC)c(COc2ccc(NC(C)=O)cc2)c1 (stereo not given),12.6 µM (active),,
N#Cc1cccnc1SC1=NS(=O)(=O)c2ccccc21,1.27 µM (active),,
Cc1ccc2nc3sc(C(=O)N4CCCCC4)cc3cc2c1,12.7 µM (active),,
COc1ccc(C2Nc3ccccc3C(=O)N2Cc2ccc(-c3ccccc3)cc2)cc1COc1ccc(NC(C)=O)cc1 (stereo not given),11.2 µM (active),,
CN1C(=O)Cc2cc([S+](=O)([O-])N3CCN([S+](=O)([O-])c4c(F)cccc4F)CC3)ccc21,,-15.5%,
Cc1ccc(-c2cnn(CC(=O)NCCc3ccccc3)c(=O)c2)cc1,14.1 µM (active),,
Cc1ccc(NC(=O)CN2C(=O)N/C(=C\c3cccn3-c3ccc(C(=O)O)cc3)C2=O)cc1,,-0.158%,
Cc1ccc(S(=O)(=O)Nc2cc(C(F)(F)F)ccc2C(=O)Nc2nc(-c3ccccc3)cs2)cc1,,-8.25%,
C/C(=C\c1cccc(C(F)(F)F)c1)C1Nc2cccc3cccc(c23)N1,11.3 µM (active),,
Cc1csc(CN(C)c2ncnc3ccc(-c4ccc5c(c4)OCO5)cc23)n1,25.1 µM (active),,
CC(=O)Nc1sc2c(c1-c1nc3ccccc3s1)CN(C(C)C)C2,,-10.2%,
CC(C)(Nc1nc(-c2ccccc2C(F)(F)F)nc2ccccc12)c1ccc(-c2cccc(C(F)(F)F)c2)cc1,,-15.2%,
CNC(=O)C1CCN(c2nc(-c3ccc(Br)cc3)cs2)CC1,,-3.18%,
